Source: PubChem BioAssay (The Scripps Research Institute Molecular Screening Center)
DAGLB inhibitor: blocks human DAGLB lipase activity; Q8NCG7; HEK293T DAGLB membrane lysate, EnzChek fluorogenic substrate; inhibition, % at 5.17 µM; 340,000 tested, 0.059% active; AID 504411; in the data active = inhibition above about 34%
HTRA1 inh: blocks human HTRA1 serine peptidase | Q92743 | recombinant HTRA1, FP-rhodamine activity-based probe, fluorescence polarization | inhibition, % at 5.96 µM | 340,000 tested, 0.5% active; in the data active = inhibition above about 36%
PAFAH2 inh: PAFAH2 (human) inhibition; 340,000 tested, 0.99% active; AID 492956; recombinant PAFAH2, FP-rhodamine activity probe, fluorescence polarization; Q99487; inhibition, % at 3.39 µM;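 active = inhibition above the mean over all tested compounds plus 3 SD, cut at about 30% in these data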;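 also: inhibitors block probe labeling of enzyme so polarization drops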
PAFAH1B3 inh: blocks human PAF acetylhydrolase 1B catalytic subunit 3; Q15102; recombinant PAFAH1B3, FP-rhodamine probe, fluorescence polarization; inhibition, % at 3.39 µM; 340,000 tested, 0.28% active; AID 492972;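 active = inhibition above the screen-wide average of all tested compounds plus 3 SD, cut at about 25% in these data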
Target sequence (Q15102 whole entry, looked up): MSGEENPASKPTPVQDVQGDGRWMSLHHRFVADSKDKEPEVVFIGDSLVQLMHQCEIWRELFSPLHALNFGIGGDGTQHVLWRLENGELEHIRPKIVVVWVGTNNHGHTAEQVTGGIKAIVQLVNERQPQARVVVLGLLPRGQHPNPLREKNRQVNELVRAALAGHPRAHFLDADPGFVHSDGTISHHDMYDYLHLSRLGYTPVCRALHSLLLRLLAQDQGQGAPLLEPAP
PAFAH1B2 FP inh: blocks human PAF acetylhydrolase 1b catalytic subunit 2; 340,000 tested, 1.2% active; inhibition, % at 3.39 µM; AID 492953; P68402; recombinant PAFAH1B2, FP-rhodamine activity probe, fluorescence polarization;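 active = inhibition above the mean of all tested compounds plus 3 SD, cut at about 24% in these data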
Target sequence (P68402 whole entry, looked up): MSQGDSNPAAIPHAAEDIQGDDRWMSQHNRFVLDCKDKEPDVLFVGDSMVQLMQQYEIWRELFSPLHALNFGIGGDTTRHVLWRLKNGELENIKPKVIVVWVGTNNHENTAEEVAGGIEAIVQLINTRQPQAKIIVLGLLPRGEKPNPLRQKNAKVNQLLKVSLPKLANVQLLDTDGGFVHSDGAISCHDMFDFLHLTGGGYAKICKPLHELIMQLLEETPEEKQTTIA
pPAFAH inh: inhibitors of human plasma PAF acetylhydrolase (pPAFAH). Q13093. recombinant pPAFAH, FP-rhodamine probe fluorescence polarization. inhibition, % at 3.39 µM. 330,000 tested, 1.5% active. AID 463082;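 active = inhibition above the mean inhibition across the screen plus 3 SD, cut at about 25% in these data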;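 also: inhibitors block binding of the rhodamine activity-based probe so polarization drops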
Large screens that a line does not name were inactive. This is a sample that favours compounds with a hit; in the whole collection about 2.8% have one here.

O=C(CNC(=O)c1ccccc1)N/N=C/c1cc(Br)ccc1O	PAFAH1B2 FP inh 27
CN(C(=O)COC(=O)CCC1CCCCC1)c1c(N)n(Cc2ccccc2)c(=O)[nH]c1=O	none
COc1ccc(NC(=O)COC(=O)C2C3CC4OC(=O)C2C4C3)cc1 (stereo not drawn)	none
CCC(=O)Nc1cc(C)c(NC(=O)C23CC4CC(CC(C4)C2)C3)cn1	PAFAH1B2 FP inh 31.9
COc1ccc(Oc2coc3cc(OC(=O)c4cccs4)ccc3c2=O)cc1	HTRA1 inh 51
O=C(NCCc1ccc(Cl)cc1)c1ccc(=O)[nH]c1	PAFAH1B2 FP inh 30.1
Cc1cccc(NS(=O)(=O)c2ccc3c(c2)CCC(=O)N3)c1	pPAFAH inh 28
CCCN1C(=O)c2cc(C(=O)Nc3ccc(OC)cc3OC)ccc2C1Nc1ccc(OC)cc1OC (stereo not drawn)	none
COc1ccc(-c2ccc(S(=O)(=O)N3CCCC3)cc2)cc1	pPAFAH inh 26
Cc1nn(CC(=O)NNC(=S)NCC2CCCO2)c(C)c1Br (stereo not drawn)	pPAFAH inh 28
CSCCC(=O)N1CCC(CCC(=O)NC2CC2)CC1	none
O=C(O)c1cccc(CSc2nc(-c3ccccc3)cc(C(F)(F)F)n2)c1	pPAFAH inh 26
NS(=O)(=O)c1cccc(NC(=O)c2cccc(Oc3ccccc3)c2)c1	none
COc1ccc(N2CCN(C(=O)COC(=O)c3cnccn3)CC2)cc1	none
Cn1cccc1C(=O)OCC(=O)Nc1cc(C(C)(C)C)nn1-c1ccccc1	pPAFAH inh 29
O=C(O)c1cc(-c2ccccc2Cl)n(-c2ccccc2)n1	PAFAH1B2 FP inh 29
NC(=O)NCC(c1ccccc1)C1CCCCC1 (stereo not drawn)	none
O=C1ON=C(c2ccccc2)/C1=C/c1ccc(OS(=O)(=O)c2ccccc2)cc1	PAFAH1B2 FP inh 101
CC1COCC(C)N1C1=C(Cl)C(=O)c2ccccc2C1=O (stereo not drawn)	PAFAH2 inh 43.3, PAFAH1B3 inh 44.1, PAFAH1B2 FP inh 35.2 (no result: pPAFAH inh)
COc1cc(/C=C2/C(=N)N3N=C(CC(=O)N4CCOCC4)SC3=NC2=O)ccc1OC(C)c1ccccc1 (stereo not drawn)	PAFAH1B2 FP inh 27.9
Cc1noc(NS(=O)(=O)c2ccc(NC(=O)CC34CC5CC(CC(Br)(C5)C3)C4)cc2)c1C	PAFAH1B2 FP inh 33
Cc1ccc(S(=O)(=O)N2CCCCC2)cc1C(=O)OCC(=O)N1c2ccccc2NC(=O)C1(C)C	PAFAH1B2 FP inh 34
COC(=O)CNC(c1ccccc1)c1cc(Br)ccc1NC(=O)CNC(=O)OCc1ccccc1 (stereo not drawn)	pPAFAH inh 29
CCc1cccc(NS(=O)(=O)c2ccc3c(c2)CCC(=O)N3)c1	none
O=C(COc1ccc2c(-c3ccccc3)cc(=O)oc2c1)N[C@@H](Cc1c[nH]c2ccc(O)cc12)C(=O)O	PAFAH1B2 FP inh 63
O=C(OCC(=O)N1CCN(C(=O)COC(=O)c2ccncc2)CC1)c1ccncc1	pPAFAH inh 27.3
O=C(N/N=C/c1cccc(O)c1)c1ccc(NC(=O)C2CCCCC2)cc1	none (no result: pPAFAH inh)
CCc1cc2ccccc2nc1SCC(=O)Nc1cc(OC)c(OC)cc1C(=O)O	pPAFAH inh 33
CCOc1ccc(C(=O)C(C)OC(=O)Cn2c(C)csc2=O)cc1 (stereo not drawn)	none
CN=c1scc(-c2ccccc2F)n1/N=C/c1ccc[nH]1	none
Cc1cc(Nc2cc(Cl)nc(Sc3ccc(NC(=O)C4CC4)cc3)n2)n[nH]1	none
CC(C(=O)O)N1C(=O)C2C3c4ccccc4C(c4ccccc43)[C@@H]2C1=O (stereo partly drawn)	none
CCCc1cc2c(OC(=O)CC)c(-c3ccc(C(=O)OCC)o3)c(=O)oc2cc1OC	PAFAH2 inh 67, PAFAH1B3 inh 60
COc1ccc(NS(=O)(=O)c2cccc(C(=O)NNC(=O)CNC(=O)c3ccccc3)c2)cc1	pPAFAH inh 27.9
COc1ccc(-c2coc(CCC(=O)N3CCN(c4cc(C)ccc4C)CC3)n2)cc1	none
CC(C)(C)c1ccc(OCC(=O)NNC(=O)Cc2cccs2)cc1	PAFAH1B2 FP inh 26.0
O=c1[nH]c2c(s1)C(c1ccc(O)cc1)C1C3CCC(C3)C1S2 (stereo not drawn)	PAFAH1B2 FP inh 27.4
Cc1ccc(S(=O)(=O)N2CCOC2CNC(=O)C(=O)NCc2ccc(Cl)cc2)cc1 (stereo not drawn)	PAFAH1B2 FP inh 29.2
CCOc1ccc(OCC)c(NC(=O)Cn2c(C)nc3ccccc3c2=O)c1	none (no result: DAGLB inhibitor, HTRA1 inh, PAFAH2 inh, PAFAH1B3 inh, PAFAH1B2 FP inh)
COC(=O)Cc1c(C)c2ccc(O)c(CNCc3ccc(OC)c(OC)c3)c2oc1=O	none (no result: pPAFAH inh)
O=C(CSC1=NS(=O)(=O)c2cc(Cl)ccc2N1)NCc1ccccc1	none
CCNC(=S)NNC(=O)c1cc(-c2cccc(C)c2)nc2ccccc12	PAFAH1B2 FP inh 31.9
CCn1c(C(=O)O)c(CC(=O)Nc2ccccc2OC)c2ccccc21	none
Cc1ccc(NS(=O)(=O)c2ccc3[nH]c(=O)[nH]c3c2)c(C)c1	pPAFAH inh 28
CN(C)c1ccnc(Nc2ccccc2)c1C#N	none (no result: DAGLB inhibitor, HTRA1 inh, PAFAH2 inh, PAFAH1B3 inh, PAFAH1B2 FP inh)
CCN(C(=O)CSc1nc2ccccc2o1)c1c(N)n(Cc2ccccc2)c(=O)[nH]c1=O	pPAFAH inh 29
Cc1cc(C)c(OCC(=O)OCC(=O)N2c3ccccc3CC2C)c(C)c1 (stereo not drawn)	none
O=C(/C=C/c1ccco1)OCc1nnc(-c2ccc(Cl)cc2)o1	PAFAH2 inh 66.7, pPAFAH inh 28.1
CCOC(=O)c1ccc(NC(=S)NNC(=O)c2cc(-c3cccnc3)nc3ccccc23)cc1	pPAFAH inh 29.6
O=C(NCc1ccccc1CN1CCCC1)c1cc2ccccc2o1	none
CCOC(=O)c1sc(NC(=O)c2c(CC)noc2C)nc1C	none
Nc1ncnc(N2CCOCC2)n1	none (no result: pPAFAH inh)
COc1cccc(NC(=O)NCCC2=CCCCC2)c1	none
Cc1ccc(NC(=O)COC(=O)CC2CCCC2)cc1Cl	PAFAH2 inh 67.6
O=c1c2cc(-c3ccccc3)sc2ncn1/N=C/c1ccco1	pPAFAH inh 26
COc1ccccc1CNC(=O)c1cc2c(=O)[nH]c3ccccc3c2n1C	none (no result: DAGLB inhibitor, HTRA1 inh, PAFAH2 inh, PAFAH1B3 inh, PAFAH1B2 FP inh)
CCN(CC(=O)NCc1cccs1)C(=O)c1cc(S(=O)(=O)NCc2ccccc2)ccc1C	none
Cc1ccc(-c2ccc(/C=N/N3C(=O)C4C5C=CC(CC5)C4C3=O)o2)c([N+](=O)[O-])c1 (stereo not drawn)	pPAFAH inh 25
